# Records with an inconclusive call do not appear. A call without a number means that no potency is given here. The source made the active and inactive calls. The call rests on the fitted dose curve; in most records, active means well fitted inhibition curve with a large enough effect; inconclusive means small, poorly fitted or top-dose-only effect; inactive means flat fitted curve, though single readings scatter. Where a SMILES comes first, the peptide text is derived from it. The star is where a group is joined. Hexanoyl = CCCCCC(=O)*
# Assay: P-glycoprotein substrates identified in KB-8-5-11 adenocarcinoma cell line, qHTS therapeutic library screen (AID 1346987); further: nearly all actives have a fitted effect of over 65% in size
# Conditions: KB-8-5-11 (P-gp overexpressing) viability, CellTiter-Glo, 72 h; series mostly up to 44.5 µM
# In short: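 In this qHTS, P-gp-rich KB-8-5-11 cells received library compounds across a concentration range. Viability was quantified by luminescence after 72 h at 37 degree C.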
SMILES,Potency,outcome,"activity change, negative = cytotoxicity"
C=C(CCO)C(=O)OCC1OCC(OC(=O)C(=C)CCO[C@@H]2O[C@H](COC(=O)C(=C)CCO[C@@H]3O[C@H](CO)[C@@H](O)[C@H](O)[C@H]3O)[C@@H](O)[C@H](O)[C@H]2O)C(O)C1O (stereo not given in full),inactive,,
CCCCCC(=O)N1CCC[C@H]1C(=O)N[C@@H](Cc1ccc(O)cc1)C(=O)OC (Hexanoyl-Pro-Tyr-OMe),inactive,,
CC(=O)C1CCC(=O)N1Cc1ccccc1 (stereo not given),inactive,,
COC(=O)CCC1(C)C(C(C)(C)O)C(O)CC2(C)Oc3c(C)c4c(c(OC)c3CC21)C(=O)OC4 (stereo not given),inactive,,
C=C(C(=O)O)[C@@H]1CC[C@@]2(C)CCC[C@@](C)(O)[C@@H]2C1,inactive,,
NCCCCN(Cc1nc2ccccc2[nH]1)[C@H]1CCCc2cccnc21,inactive,,
COc1c(O)cc2c(c1O)C(=O)O[C@H](C)[C@H]2O,inactive,,
CC1CCC2(NC1)OC1C(O)C3C4CCC5CC(O[C@@H]6O[C@H](CO)[C@@H](O)[C@H](O)[C@H]6O[C@@H]6O[C@@H](C)[C@H](O)[C@@H](O)[C@H]6O)CCC5(C)C4CCC3(C)C1C2C (stereo not given in full),inactive,,
CCC/C=C1\OC(=O)C2=C1CCC(O)C2O (stereo not given),inactive,,
COc1ccc(OC2OC(CO[C@@H]3O[C@@H](C)[C@H](O)[C@@H](O)[C@H]3O)C(O)C(O)C2O)cc1OC (stereo not given in full),inactive,,
CC(C)=C1CC2[C@](C)(CC[C@@H](OC(=O)C3(C)OC3C)[C@@]2(C)O)CC1=O (stereo not given in full),inactive,,
CC1=C(CO)CC(C(C)C2CCC3C4CC=C5CC(OC6OC(COC7OC(CO)C(O)C(O)C7O)C(O)C(O)C6O)CC(O)C5(C)C4CCC23C)OC1=O (stereo not given),inactive,,
CC1CCC23COC(=O)C2=CC(O)CC3C1(C)CCc1ccoc1 (stereo not given),inactive,,
CC1(O)CCC2C(C3C1CCC3(C)O)C2(C)C (stereo not given),inactive,,
C[C@@H]1O[C@@H](O[C@H]2[C@@H]3C=CO[C@@H](O[C@@H]4O[C@H](CO)[C@@H](O)[C@H](O)[C@H]4O)[C@@H]3[C@@]3(CO)O[C@@H]23)[C@H](O)[C@H](O)[C@H]1OC(=O)/C=C/c1ccc(O)cc1,inactive,,
CC(=O)c1c(C)cccc1O[C@@H]1O[C@H](CO)[C@@H](O)[C@H](O)[C@H]1O,inactive,,
C/C=C(/C)C(=O)OC1C(OC(C)=O)C23C(O)OC4(CCC5C6(C)CCC(OC7OC(C(=O)O)C(O)C(OC8OC(CO)C(O)C(O)C8OC8OC(C)C(O)C(O)C8OC8OCC(O)C(O)C8O)C7OC7OC(CO)C(O)C(O)C7O)C(C)(C)C6CCC5(C)C4(C)CC2OC(C)=O)C3CC1(C)C (stereo not given),,inactive [at 9.29 µM],
C=C1C2(C)CC3C4(C)OC(C5OC56C4=CC(=O)OC6(C)C)C3(C)C13C(=O)OC(C)C3(O)C2=O (stereo not given),inactive,,
OCC1OC(Oc2cc(O)cc(/C=C/c3ccc(OC4OC(CO)C(O)C(O)C4O)cc3O)c2)C(O)C(O)C1O (stereo not given),inactive,,
C=C1CC[C@@H]2C(C)(C)CCC[C@@]2(C)[C@@H]1CC/C(=C/C(=O)OC)COC(C)=O,inactive,,

SMILES,Potency,outcome,"activity change, negative = cytotoxicity"
O=C(C1OC1/C=C/c1ccc2c(c1)OCO2)N1CCCCC1 (stereo not given),inactive,,
COc1cc(C2Oc3c(OC)cc(/C=C/C(=O)OC4CC(O)(C(=O)O)CC(O)C4O)cc3C2CO)ccc1O (stereo not given),inactive,,
CC1(C)CC[C@]2(C(=O)O)CC[C@]3(C)C(=CCC4[C@@]5(C)CC[C@H](O[C@@H]6O[C@H](C(=O)O)[C@@H](O)[C@H](O)[C@H]6O)C(C)(C)C5CC[C@]43C)C2C1 (stereo not given in full),inactive,,
COC(=O)C1=CO[C@@H](O[C@@H]2O[C@H](CO)[C@@H](O)[C@H](O)[C@H]2O)[C@@H]2C(C)CC(=O)[C@]12O (stereo not given in full),inactive,,
CC(=O)O[C@@H](C[C@@H]1C=C(C)C(=O)O1)[C@H](C)[C@H]1CCC2[C@@]3(C)CC[C@H](O[C@@H]4O[C@H](CO)[C@@H](O)[C@H](O)[C@H]4O[C@@H]4O[C@@H](C)[C@H](O)[C@@H](O)[C@H]4O)C(C)(C)C3CC[C@@]2(C)[C@@]12COC(=O)C2 (stereo not given in full),,,-0.38% [at 9.29 µM] (inactive)
C=C1C(=O)O[C@@H]2CC(C)=C([C@@H](C)CCCOC(C)=O)[C@@H](O)[C@H]12,inactive,,
COc1ccc(/C=C/C(=O)O[C@@H]2[C@@H](O[C@@H]3O[C@H](CO)[C@@H](O)[C@H](O)[C@H]3O)[C@@H](O)[C@H](O[C@H]3C4C=CO[C@@H](O[C@@H]5O[C@H](CO)[C@@H](O)[C@H](O)[C@H]5O)C4[C@@]4(CO)O[C@@H]34)O[C@H]2C)cc1 (stereo not given in full),,,2.62% [at 9.29 µM] (inactive)
CC1OC(OC2C(OC(=O)[C@]34CCC(C)(C)C[C@H]3C3=CCC5[C@@]6(C)CC[C@H](OC7OC(C(=O)O)C(O)C(O)C7O)C(C)(C)C6CC[C@@]5(C)[C@]3(C)CC4O)OC(CO)C2O)C(O)C(O)C1OC1OCC(O)C(O)C1O (stereo not given in full),,,7.83% [at 9.29 µM] (inactive)
C[C@@H]1C[C@@H](O)[C@@]23CO[C@]2(CO)CCC[C@@H]3[C@@]12C[C@@H](c1ccoc1)OC2=O,inactive,,
COC(=O)[C@]1(C)CCC[C@@]2(C)C(=O)CC[C@H]3C(=O)C=C(CC[C@@H]21)C3O (stereo not given in full),inactive,,
O=C(/C=C/c1ccccc1)OC[C@H]1O[C@@H](OC(=O)c2cc(O)c(O)c(O)c2)[C@H](O)[C@@H](O)[C@@H]1O,inactive,,
COc1ccc2[nH]c(S(=O)Cc3ncc(C)c(OC)c3C)nc2c1 (stereo not given),inactive,,
COc1ccc(/C=C/C(=O)O[C@@H]2[C@@H](OC(C)=O)[C@@H](OC(C)=O)[C@H](O[C@H]3[C@@H]4C=CO[C@@H](O[C@@H]5O[C@H](CO)[C@@H](O)[C@H](O)[C@H]5O)[C@@H]4[C@@]4(CO)O[C@@H]34)O[C@H]2C)cc1,inactive,,
CCC(C)/C=C(C)/C=C/C(=O)C1CCC(O)C(C)(O)C1=O (stereo not given),inactive,,
COc1cc(Nc2nc3c(s2)CCCC3c2ccccc2)ccc1-n1cnc(C)c1 (stereo not given),,,-10.2% [at 9.29 µM] (inactive)
CNC(C)C(=O)NC(C(=O)N1CCCC1C(=O)Nc1cccc2ncccc12)C(C)C (stereo not given),inactive,,
CC(=O)OCC1OC(OC2COC(OC3COC(OC4C(OC5C(CO)OC(OC6CCC7(C)C(CCC8(C)C7CC=C7C9CC(C)(C)CCC9(C(=O)OC9OC(CO)C(O)C(O)C9OC9OCC(OC%10OCC(O)(CO)C%10O)C(O)C9O)C(O)CC78C)C6(C)C)C(O)C5O)OCC(O)C4O)C(O)C3O)C(O)C2O)C(OC(=O)/C=C/c2ccccc2)C(O)C1OC(C)=O (stereo not given),,,0.531% [at 5.11 µM] (inactive)
Cc1occc1C(=O)n1ccnc1,inactive,,
CC(=O)OC1C(O)C(C)(O)C(/C=C/C(=O)O)C2(C)CCCC(C)(C)C12 (stereo not given),inactive,,
CS(=O)(=O)c1ccccc1N1CCN(c2nc3c(c(=O)[nH]2)CSCC3)CC1,inactive,,
